Inconclusive results are not listed. Active and inactive are the calls of the source. The call rests on the fitted dose curve.

Peroxisome proliferator-activated receptor delta (Homo sapiens), sequence (Q03181 whole entry, looked up): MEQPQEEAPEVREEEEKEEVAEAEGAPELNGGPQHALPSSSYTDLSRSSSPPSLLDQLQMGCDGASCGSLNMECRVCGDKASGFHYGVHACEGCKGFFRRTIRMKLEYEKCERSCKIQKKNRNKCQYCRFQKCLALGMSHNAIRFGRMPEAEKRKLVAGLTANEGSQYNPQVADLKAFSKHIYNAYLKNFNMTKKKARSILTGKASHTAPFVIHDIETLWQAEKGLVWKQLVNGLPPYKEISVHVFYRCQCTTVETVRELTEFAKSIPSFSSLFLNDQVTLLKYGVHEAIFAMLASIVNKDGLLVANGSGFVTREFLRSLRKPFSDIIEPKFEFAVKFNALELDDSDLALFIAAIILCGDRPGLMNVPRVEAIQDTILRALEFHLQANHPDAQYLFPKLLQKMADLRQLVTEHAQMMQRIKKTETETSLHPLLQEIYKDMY

The assay addresses Peroxisome proliferator-activated receptor delta (Homo sapiens) (UniProt Q03181). The experiment in a line: qHTS assay for small molecule agonists of peroxisome proliferator-activated receptor delta signaling (AID 588534). The conditions noted are these: HEK293T PPARdelta-UAS-bla, beta-lactamase ratio, 18 h; series mostly up to 76.7 µM. The procedure, abridged: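 Agonist-mode qHTS; reporter cells, 5 hrs 37 C pre-incubation; compound titration, 18 hrs 37 C; CCF4 dye, 2 hrs RT; fluorescence read. EC50/efficacy via Hill fit.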
(In general: In qHTS, concentration-response curves come from the screen itself.)
On to `Cc1ccccc1C=O`, for which the outcome was inactive.

In the case of `C1CCC2OC2C1` (stereo not given), the outcome was inactive.

On to `Cc1ccc(C)c([N+](=O)[O-])c1`, for which the result was inactive.

As for `ClC/C=C/CCl`, the outcome was inactive.

Take `CCCCCCCCN`: the outcome was inactive.

`FC(F)(F)c1ccc(Cl)c(Cl)c1`: the result was inactive.

`OC1CCCC1`: the outcome was inactive.

For `Nc1nc(CC(=O)O)cs1`, the outcome was inactive.

Regarding `O=C(O[C@@H](C(=O)O)[C@@H](OC(=O)c1ccccc1)C(=O)O)c1ccccc1`, the outcome was inactive.

As to `CC1(C)CC(OC(=O)CCCCCCCCC(=O)OC2CC(C)(C)NC(C)(C)C2)CC(C)(C)N1`, the result was inactive.

These data come from PubChem BioAssay (NCATS).
